Laboratory results published in PubChem BioAssay.

experiment: resazurin metabolic signal in HepG2 cells – cell-based, resazurin fluorescence, 24 h, PK04 Diversity Set, profiling panel (AID 1172); settings: HepG2 viability, higher = more signal; note: test concentration not given here

In order of rising z-score:
1. COCCOC(=O)N1C(=O)[C@@]2(c3cc(C#CC4(O)CCCCCC4)ccc31)[C@H](C(N)=O)[C@H]1C(=O)O[C@H](c3ccccc3)[C@H](c3ccccc3)N1[C@@H]2c1ccccc1OCCO  -1.85
2. COC(=O)[C@]1(CCS(=O)(=O)c2ccccc2)N=C(c2ccc(OCCCO)cc2)O[C@@H]1c1ccccc1CN=[N+]=[N-]  -1.71
3. O=C1O[C@@H](c2ccccc2)[C@@H](c2ccccc2)N2[C@@H](c3ccc(O)cc3)[C@]3(C(=O)Nc4ccccc43)[C@@H](C(=O)Nc3nc4ccccc4s3)[C@H]12  -1.66
4. C[C@H]1C2=C3C(CC[C@H]4C(OCc5ccc(F)cc5C(F)(F)F)OC[C@](C)([C@@H]34)N(C(=O)OC(C)(C)C)C2)C(CO)C1CO (stereo partly specified)  -1.49
5. CC(=O)N1Cc2ccccc2C[C@]2(N=C(c3ccc(OCCCO)cc3)O[C@@H]2c2ccccc2)C1=O  -0.908
6. COCCOC(=O)N1C(=O)[C@@]2(c3cc(C#CC4=CCCCC4)ccc31)[C@H](c1ccc(O)cc1)N1[C@H](c3ccccc3)[C@H](c3ccccc3)OC(=O)[C@H]1[C@@H]2C(=O)Nc1nc2ccccc2s1  -0.477
7. O=C1OCC=C[C@H]2OC34C=CCN(c5ccc(Cl)cc5)C(=O)[C@H]3N(CCCCCO)C(=O)[C@@H]4[C@@H]12 (stereo partly specified)  -0.46
8. CCCNC(=O)[C@@]1(c2ccc([N+](=O)[O-])cc2)CC(=O)N(C2CCCCC2)[C@@H]1c1ccc(CO)cc1I  -0.455
9. C=C1C2CC3C(=C4C(CO[C@@H]4[C@H]4CCCN4S(=O)(=O)c4ccccc4[N+](=O)[O-])C4C(=O)N(C)C(=O)C34)CC2C(=O)N1C (stereo partly specified)  -0.398
10. [N-]=[N+]=Nc1ccccc1[C@@H]1OC(c2ccc(OCCCO)cc2)=N[C@]1(CCS(=O)(=O)c1ccccc1)C(=O)NCCN1CCOCC1  -0.376
11. O=C1c2ccccc2[C@@]2(Cc3ccccc3N(C3CC3)C2=O)[C@H](c2ccc(CO)cc2)N1C1CCCCC1  -0.319
12. COc1ccc([Si](C)(C)[C@H]2[C@H](CCn3cc([C@H](O)c4ccccc4)nn3)O[C@@]3(C(=O)N(Cc4ccc(N5CCOC5=O)cc4)c4ccccc43)[C@@H]2C)cc1  -0.27
13. COc1ccc(C(O)C2C=CC3C(=O)N(C)C(=O)C3N2N2CCCCC2)cc1 (stereo unspecified)  -0.197
14. O=C1c2ccccc2[C@](Cc2ccccc2I)(C(=O)NCc2ccccc2)[C@H](c2ccc(CO)cc2)N1C1CCCCC1  -0.176
15. COCCCNC(=O)[C@@]1(Sc2ccc(C)cc2)CC(=O)N(Cc2cc(C(F)(F)F)cc(C(F)(F)F)c2)[C@@H]1c1ccc(CO)cc1  -0.092
16. C=C(C(=O)CC[C@H](OC(=O)c1cccnc1)c1cccc(OCCO)c1)C(C)C  0.0418
17. CC1CC/C=C\[C@H]2OC34C=CCN(CCN5CCOCC5)C(=O)[C@H]3N(CCO)C(=O)[C@@H]4C2C(=O)O1 (stereo partly specified)  0.106
18. C=CCC(OC(C)=O)[C@@H]1[C@@H](N(Cc2cc3ccccc3o2)C(=O)Cc2ccc(F)cc2)c2cc(OCCCO)ccc2N1C(=O)c1ccc2ccccc2n1 (stereo partly specified)  0.182
19. CC(C)C(O)C1C=CC2C(=O)N(C)C(=O)C2N1N(c1ccccc1)c1ccccc1 (stereo unspecified)  0.207
20. COCCOC(=O)N1C(=O)[C@@]2(c3ccccc31)[C@H](c1ccc(OCCO)cc1)N1[C@H](c3ccccc3)[C@H](c3ccccc3)OC(=O)[C@H]1[C@@H]2C(=O)Nc1nc2ccccc2s1  0.269
21. COCCOC(=O)N1C(=O)[C@@]2(c3cc(C#CC4(O)CCCCCC4)ccc31)[C@H](C(=O)N1CCCCCCC1)[C@H]1C(=O)O[C@H](c3ccccc3)[C@H](c3ccccc3)N1[C@@H]2c1ccc(OCCO)cc1  0.304
22. CCCCC(=C=CC[C@@H](O)c1ccc(OCCO)cc1)C[C@@H](O)COCc1ccccc1  0.931
23. [N-]=[N+]=Nc1ccccc1C[C@@]1(C(=O)O)N=C(c2ccc(OCCCO)cc2)O[C@@H]1c1ccccc1  1.06
24. CC(C)(C)OC(=O)CC[C@]1(C(=O)O)N=C(c2ccc(OCCCO)cc2)O[C@H]1c1ccccc1  1.29
25. O=C1O[C@@H](c2ccccc2)[C@@H](c2ccccc2)N2[C@@H](c3ccc(O)cc3)[C@]3(C(=O)Nc4ccc(C#CCCO)cc43)[C@@H](C(=O)NC[C@H](O)c3ccccc3)[C@H]12  1.29
26. COC(=O)[C@@]1(Cc2ccc(OC)cc2)[C@H]2c3cc(C(=O)N(C)C)n(Cc4ccccc4)c3C[C@H]2CN1C(=O)c1ccccc1  2.31
